Legend:
Details in all cases: concentration: 1 μM, replicates: in singlicate; n = 1
AAK1 = tested on: AAK1
ABL1-nonphosphorylated = tested on: ABL1-nonphosphorylated
ABL1-phosphorylated = tested on: ABL1-phosphorylated
ABL2 = tested on: ABL2
ACVR1B = tested on: ACVR1B
ACVR1 = tested on: ACVR1
ACVR2A = tested on: ACVR2A
ACVR2B = tested on: ACVR2B
ACVRL1 = tested on: ACVRL1
ADCK3 = tested on: T1, ADCK3
T1 construct: gene CABC1

ADCK4 = tested on: ADCK4
AKT1 = tested on: AKT1
AKT2 = tested on: AKT2
AKT3 = tested on: AKT3
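Further: KINOMEscan kinase panel screen.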

Structure (SMILES)	%Inh (AAK1) [%]	%Inh (ABL1-nonphosphorylated) [%]	%Inh (ABL1-phosphorylated) [%]	%Inh (ABL2) [%]	%Inh (ACVR1B) [%]	%Inh (ACVR1) [%]	%Inh (ACVR2A) [%]	%Inh (ACVR2B) [%]	%Inh (ACVRL1) [%]	%Inh (ADCK3) [%]	%Inh (ADCK4) [%]	%Inh (AKT1) [%]	%Inh (AKT2) [%]	%Inh (AKT3) [%]
Cc1nn2c(=O)cc(N3CCOCC3)nc2n1Cc1cccc(Cl)c1Cl [GSK2342769]	14	0	0	9	0	12	0	0	42	10	4	0	14	0
COc1ccc(-c2coc3ccc(-c4nnc(SCc5cccc(C#N)c5)o4)cc23)cc1	0	23	0	0	6	6	0	0	0	21	0	0	2	0
COc1cc2ncn(-c3cc(OCc4ccncc4)c(C(N)=O)s3)c2cc1OC [GSK336313]	58	0	7	0	0	9	0	0	0	0	20	0	1	0
Nc1ncnc2c1ncn2-c1cccc(F)c1 [SKF-97560]	0	9	14	8	0	1	0	0	0	21	0	9	12	0
Nc1nc(N)c2nc(-c3ccccc3)[nH]c2n1 [SKF-12778]	23	18	15	9	18	6	27	26	3	0	22	15	8	15
Cc1nnc(-c2ccc3ncn(-c4ccc(S(C)=O)cc4)c3c2)o1 (stereo not drawn)	0	22	0	6	15	0	0	0	9	5	0	0	0	0
CCC(=O)c1c(-c2ccccc2)c2cc(Cl)ccc2c(=O)n1Cc1cc(S(C)(=O)=O)n(CC(F)F)n1	0	23	2	0	0	0	0	0	0	0	0	0	0	0
Cl.NS(=O)(=O)c1cccc(Nc2cc(-c3ccc(F)cc3)n[nH]2)c1 [GW824645]	9	5	24	0	0	0	0	0	0	0	0	0	0	0
COc1cc(Nc2nccc(N3CCC(NC(=O)C(C)c4ccc(Cl)cc4)C3)n2)cc(OC)c1OC (stereo not drawn) [GSK1379757]	37	0	0	7	0	4	0	12	0	3	69	0	0	0
COc1cc2ncn(-c3cc(OCc4ccc(S(C)(=O)=O)cc4)c(C(N)=O)s3)c2cc1OC [GW869979]	0	0	13	14	0	51	0	0	4	31	0	0	0	0
O=C1NC(=O)C(c2ccccc2)=C1Nc1cccc(O)c1 [SB-390534]	0	22	5	1	0	22	0	0	0	0	0	0	0	0
O=C(Nc1ccc2c(c1)OCO2)NC1CCN(c2ccnc(NCc3ccc(F)cc3)n2)CC1 [GSK1379859]	0	0	0	0	0	0	0	0	0	0	30	0	5	0
CCn1c(-c2ccoc2)nc2cnccc21 [SB-733887]	1	1	17	10	0	15	0	18	0	10	20	0	14	0
FC(F)(F)c1ccc(-c2ncn(CCCN3CCOCC3)c2-c2ccncc2)cc1 [SB-217780]	7	44	0	8	10	0	0	0	4	1	8	0	0	28
CN1C(=O)C(Nc2ccccc2)=C(c2ccccc2)C1=O [SB-300079]	0	0	6	0	8	0	0	0	0	0	25	0	0	0
COc1cccc(C2=C(N(C)c3ccccc3)C(=O)NC2=O)c1 [SB-334865]	0	5	3	14	0	28	0	3	0	4	21	0	13	0
COC(=O)c1c(-c2ccccc2)c2cc(C)ccc2c(=O)n1Cc1ccccc1	1	53	0	6	0	0	7	0	0	0	0	0	3	0
Fc1cccc(CSc2nnc(-c3ccc4c(c3)CCO4)o2)c1	25	20	7	22	17	0	0	0	0	0	6	12	14	0
